From PubChem BioAssay AID2156 (Johns Hopkins Ion Channel Center, 2009) come the findings set out here.

About 3,400 (1.1%) of roughly 310,000 compounds were called active. The entries come from a sample that favours actives as a whole. A number with no mark means an inactive call.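 The calls were made as follows: active = fluorescence ratio B-score at most minus 3 library SDs, with starting brightness B-score within 2 library SDs (cut at about -5.5 in these data); inactive = the rest, inconclusive results apart.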

Sequence of Potassium voltage-gated channel subfamily KQT member 2 (Rattus norvegicus) (O88943 whole entry, looked up): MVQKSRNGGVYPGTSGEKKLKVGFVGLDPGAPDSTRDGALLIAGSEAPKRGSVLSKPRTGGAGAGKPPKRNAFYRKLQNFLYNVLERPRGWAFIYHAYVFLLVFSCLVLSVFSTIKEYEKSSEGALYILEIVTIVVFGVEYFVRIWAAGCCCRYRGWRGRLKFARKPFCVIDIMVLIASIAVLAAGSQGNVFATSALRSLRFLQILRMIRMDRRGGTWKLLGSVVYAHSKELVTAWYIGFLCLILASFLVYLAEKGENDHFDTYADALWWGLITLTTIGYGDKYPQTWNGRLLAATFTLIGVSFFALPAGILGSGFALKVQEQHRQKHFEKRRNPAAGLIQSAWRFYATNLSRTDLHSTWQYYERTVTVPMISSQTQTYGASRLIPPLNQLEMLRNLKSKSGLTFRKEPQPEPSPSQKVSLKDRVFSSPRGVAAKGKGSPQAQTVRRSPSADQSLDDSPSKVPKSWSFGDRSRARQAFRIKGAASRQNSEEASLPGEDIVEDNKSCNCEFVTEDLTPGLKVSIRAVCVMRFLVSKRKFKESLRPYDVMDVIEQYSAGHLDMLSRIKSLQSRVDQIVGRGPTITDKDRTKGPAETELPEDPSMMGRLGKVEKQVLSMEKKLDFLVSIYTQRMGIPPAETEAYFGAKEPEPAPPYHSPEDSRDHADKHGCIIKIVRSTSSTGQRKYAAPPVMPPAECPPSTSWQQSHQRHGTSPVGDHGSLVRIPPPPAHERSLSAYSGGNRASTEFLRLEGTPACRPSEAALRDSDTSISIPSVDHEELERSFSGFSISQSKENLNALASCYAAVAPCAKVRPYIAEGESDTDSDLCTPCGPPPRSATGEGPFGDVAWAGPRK

This test has as its target Potassium voltage-gated channel subfamily KQT member 2 (Rattus norvegicus) (UniProt O88943). Nature of the test: KCNQ2 channel blockers in CHO-K1 cells – cell-based, FluxOR thallium flux, B-score, primary screen (AID 2156). As to conditions: 20 min, at 10 µM; active compounds read low.
With `COc1ccccc1NC(=O)c1cc(Cl)nc2ccccc12`, the B-score is -4.22. Turning to `CCCCn1c(N)c(N(CC(C)C)C(=O)c2cccc(S(=O)(=O)N3CC(C)OC(C)C3)c2)c(=O)[nH]c1=O` (configuration not stated), the B-score result is “inactive”. As for `COCCN(C(=O)COC(=O)Cc1cccc(OC)c1)c1c(N)n(Cc2ccccc2)c(=O)[nH]c1=O`, the B-score result is “inactive”. Under `Cc1ccc(S(=O)(=O)N2CCN(C(=O)c3ccccc3-c3nc4ccccc4s3)CC2)c(C)c1` stands -0.72; under `Cn1c(=O)c2c(nc(SCC(=O)Nc3ccccc3N3CCCCC3)n2C)n(C)c1=O`, -0.67; under `CCOC(=O)N1CCN(C(=O)c2ccccc2SCC(=O)NCC2CCCCC2)CC1`, “inactive”. `Cc1ccc(C2=Nc3c(ccc4ccccc34)C(c3ccncc3)=NN2)cc1`: the B-score is -7.02 (active). On to `CC(=O)c1c(C)[nH]c(C(=O)N2CCN(S(=O)(=O)c3ccc(F)c(F)c3)CC2)c1C`, for which the B-score result is “inactive”.

Regarding `O=C(OCC1OC(Oc2ccc(O)cc2)C(O)C(O)C1O)c1ccccc1` (configuration not stated), the B-score was -0.52. Under `CSCc1cc(N(C)C)nc(SCc2ccc(Cl)cc2Cl)n1` stands -9.71 (active). For `Cc1ccc(NC(=O)CN(C)C(=O)Cn2nnc(-c3ccccc3)n2)cc1`, the B-score entry is “inactive”. Under `COc1ccc(-c2cc(C(=O)Nc3ccccc3O)c3ccccc3n2)cc1` stands -1.2; under `CN(C)Cc1ccccc1C1(O)c2ccccc2CSc2ccccc21` (configuration not stated), -7.67 (active); under `Cc1c(C(=O)NCCCc2ccccc2)cccc1[N+](=O)[O-]`, -1.07.

For the molecule `C=CCNC(=O)CSc1nc2scc(-c3ccco3)c2c(=O)n1CC=C`, the B-score was -1.

Regarding `Cc1ccc(C(=O)CSc2ccccc2C(=O)O)cc1`, the B-score entry is “inactive”.

On to `CCc1noc(C)c1C(=O)N1CCCSC1=Nc1ccccc1OC`, for which the B-score result is “inactive”.

Regarding `Cc1ccnc(NC(=O)CCC(=O)N(CC(=O)NCc2ccccc2)Cc2ccco2)c1`, the B-score is -0.05.

Regarding `COc1ccc(-c2nnc(SCC(=O)Nc3cccnc3Cl)n2C)cc1`, the B-score entry is “inactive”.

Consider `COc1ccc(Cl)cc1NC(=O)CN(C)Cc1ccc(OC)c(OC)c1`, for which the B-score was -7.16 (active). Under `O=C(c1cc(C(=O)N2CCN(c3ccc(F)cc3)CC2)cc([N+](=O)[O-])c1)N1CCN(c2ccc(F)cc2)CC1` stands -5.93 (active). In the case of `CC(Oc1ccc(F)cc1)C(=O)N1CCN(c2ncccn2)CC1` (configuration not stated), the B-score result is “inactive”. Under `O=C(/C=C/c1ccccc1)N/C(=C/c1ccccc1)C(=O)Nc1ccccc1O` stands -0.61; under `O=C(c1ccc(Cl)s1)N(Cc1nnc(-c2ccccc2Cl)o1)C1CC1`, -0.68. Turning to `CC(=O)Nc1cccc(C(=O)OCC(=O)NCc2cc(C)c(O)c(C)c2)c1`, the B-score result is “inactive”. Turning to `C=CCOC(=O)C1=C(C)NC(C)=C(C(=O)OCC=C)C1c1cccs1`, the B-score was -2.85. With `c1ccc(-c2cc(N3CCCCC3)c3ccccc3n2)cc1`, the B-score is -0.16. On to `COc1ccc(Cl)cc1NC(=O)CN(C)C(=O)c1cc2ccccc2cc1OC`, for which the B-score was -1.83. `Cc1ccc2c(c1)N(C(=O)CCC(=O)NCc1cccnc1)CCO2`: the B-score is -0.11. The figure for `COc1ccc(Cl)cc1NC(=O)COC(=O)C(CC(C)C)N1C(=O)C2CC=CCC2C1=O` (configuration not stated) is -5.8 (active). `O=C(CNCCC1=CCCCC1)Nc1ccccc1N1CCCCCC1`: the B-score was -8.12 (active).

With `Cc1ccccc1OCC(=O)NCC(=O)OCC(=O)c1ccc2ccccc2c1`, the B-score is -5.95 (active). The figure for `Nc1c(C(=O)Nc2ccc3c(c2)OCCO3)nnn1Cc1ccccc1` is -0.47.

In the case of `CS(=O)(=O)n1nc(-c2ccccc2)nc1NCc1ccco1`, the B-score was -0.02.

`O=C(c1ccc(F)c(S(=O)(=O)N2CCOCC2)c1)N(CCc1ccccc1)Cc1ccccc1`: the B-score was -2.85.

On to `Cc1ccc(C(=O)c2c(NC(=O)c3ccccc3)sc(C)c2C)cc1`, for which the B-score was -7.48 (active). For the molecule `Cc1ccc(C(C)C)cc1OCCN1CCCC1`, the B-score result is “inactive”. In the case of `CC1=C(C(=O)Nc2ccccc2)C(c2cccs2)C(C#N)=C(SCC#N)N1` (configuration not stated), the B-score was -6.59 (active). For `CCCn1c(C)cc(/C=C(\C#N)C(=O)OCC(=O)N(C)c2c(N)n(Cc3ccccc3)c(=O)[nH]c2=O)c1C`, the B-score was -0.77. For the molecule `O=C(CSc1nc(=O)n2ccccc2n1)Nc1ccc2c(c1)OCCO2`, the B-score is -1.2. The entry for `CC1=C(C(=O)Nc2ccccc2)C(c2ccco2)C(C#N)=C(SCC(N)=O)N1` (configuration not stated) is “inactive”; for `O=C(NCC1CCCO1)c1cc(-c2ccccc2)nc2ccccc12` (configuration not stated) it is “inactive”; for `CC(C)Nc1nnc(SCC(=O)/C=C2\N(C)c3ccccc3C2(C)C)s1` it is “inactive”. The figure for `CC(C)(C)N1CC(c2nc3ccccc3n2Cc2ccc(F)cc2)CC1=O` (configuration not stated) is -5.93 (active); for `CCc1ccc2c(c1)C(c1ccc([N+](=O)[O-])cc1)=NNC(c1ccccc1)=N2` it is -0.01. As to `CC(Oc1ccc(Br)cc1)C(=O)NCC(c1ccco1)N1CCCCC1` (configuration not stated), the B-score is -2.11.

Take `COc1cccc(-c2nc(S(=O)(=O)c3ccccc3)c(N3CCOCC3)o2)c1`: the B-score entry was “inactive”. Under `CCN1C(=O)[C@H]2[C@@H](c3ccc(C)cc3)N3C(=O)N(c4cccc(Br)c4)C(=O)[C@@]3(CC)[C@H]2C1=O` stands -0.8; under `CCOC(=O)CSc1nnc(-c2ccco2)n1C`, “inactive”.

For `O=C1OC(c2ccc(Cl)cc2)=N/C1=C\c1cccnc1`, the B-score is -0.06. The entry for `CCOC(=O)N1CCN(C(=O)c2nn(-c3ccc(C)cc3)c(=O)c3c2c2ccccc2n3C)CC1` is “inactive”; for `O=C(COC(=O)Cc1ccccc1F)NNC(=O)c1ccc(Cl)cc1` it is “inactive”. The entry for `COc1ccc(NS(=O)(=O)c2ccc(C)c(C(=O)N(C)Cc3ccc(OC)cc3OC)c2)cc1` is “inactive”; for `O=C(NCCCO)c1cc2c([nH]c3ccccc32)c(-c2ccc(F)cc2)n1` it is “inactive”; for `C=CC(COCc1ccccc1)N(Cc1ccccc1)S(=O)(=O)c1ccccc1Br` (configuration not stated) it is -5.61 (active). For the molecule `Cc1ccc(C2=N/C(=C\c3ccc(OS(=O)(=O)c4ccc(C)cc4)cc3)C(=O)O2)cc1`, the B-score was -7.24 (active).

Consider `COc1ccc(C(=O)OCC(=O)Nc2ccc3[nH]c(=O)[nH]c3c2)c(OC)c1OC`, for which the B-score was -0.64. In the case of `Cc1ccc(C(=O)C(C)OC(=O)Cc2n[nH]c(=O)c3ccccc23)cc1C` (configuration not stated), the B-score result was “inactive”.

For `CC(C)OCCCNc1ncnc2c1[nH]c1ccc(F)cc12`, the B-score is -0.41. Regarding `COc1ccc(C(=O)c2c3ccc([N+](=O)[O-])cc3[n+]([O-])n2CCCN)cc1`, the B-score was -0.22. As to `CCOc1ccc(C(CC(=O)O)NC(=O)COc2ccccc2)cc1` (configuration not stated), the B-score is -5.97 (active).

As for `COc1cccc(NC(=O)CN(C)C(=O)CSCc2nc3scc(-c4cccs4)c3c(=O)[nH]2)c1`, the B-score entry is “inactive”. Turning to `CC1CN(C(=O)COC(=O)c2cccc(NS(=O)(=O)c3ccccc3)c2)CC(C)O1` (configuration not stated), the B-score entry is “inactive”. `COc1cccc(-c2cc3nc4c(c(N5CCC6(CC5)OCCO6)n3n2)CCCC4)c1`: the B-score was -5.95 (active).

For `CN1/C(=c2/s/c(=C3/C(=O)N(c4ccccc4)NC3=Nc3ccccc3)n(C)c2=O)C(C)(C)c2ccccc21`, the B-score is -7.74 (active).

`CCOc1ccc(S(=O)(=O)NCCC(=O)NCC(C)(C)N2CCOCC2)cc1`: the B-score result is “inactive”. The figure for `CC1(C)C=Cc2c(ccc3c2OC[C@@H](c2ccc(O)cc2O)C3)O1` is -5.7 (active); for `COc1ccc(NC(=O)CN(C)C(=O)c2ccc(NC3CC3)c([N+](=O)[O-])c2)cc1` it is “inactive”. The entry for `CCc1ccc(CN2C(=O)c3ccccc3C2C(=O)NCC2CCCO2)cc1` (configuration not stated) is “inactive”; for `CCc1ccccc1NC(=S)Nc1cc(OC)c(NC(=O)C(C)C)cc1OC` it is -0.92.

For `O=C(OCC(=O)N1CCCC1=O)c1cc(S(=O)(=O)N2CCOCC2)ccc1Cl`, the B-score was -0.84. Consider `COc1cc(-c2n[nH]c(=S)n2Cc2ccccc2)cc(OC)c1OC`, for which the B-score was -0.07.

Take `O=C1[C@H]2[C@@H](c3ccc(Cl)cc3)N3C(=O)N(c4cccc(F)c4)C(=O)[C@@]3(Cc3ccccc3)[C@H]2C(=O)N1C1CCCCC1`: the B-score entry is “inactive”. The figure for `Cc1ccc(Cl)cc1NC(=O)c1ccccn1` is -3.49; for `COc1ccc(C(=O)NC2CCCc3c2cnn3-c2cccc(C)c2C)c(OC)n1` (configuration not stated) it is -6.25 (active); for `O=C(CCCN1C(=O)/C(=C/c2ccco2)SC1=S)Nc1ccccc1` it is -0.39. `COc1ccc(OC(C)C(=O)NCCc2nc3ccccc3[nH]2)cc1` (configuration not stated): the B-score entry is “inactive”. The entry for `COC(=O)c1ccc(N2CCOCC2)c(NC(=O)c2ccc3c(c2)OCCO3)c1` is “inactive”. In the case of `CN1/C(=C\C(=O)c2oc3ccccc3c2N)C(C)(C)c2ccccc21`, the B-score is -0.16.

As for `CC(C)CN(C(=O)Cn1c(=O)cnc2ccccc21)C1CCS(=O)(=O)C1` (configuration not stated), the B-score is -1.5. The entry for `Cc1ccc(O)c(CNc2nc3ccccc3n2C)c1` is “inactive”; for `O=C(Nc1cccc(Cl)c1N1CCOCC1)c1cccnc1` it is “inactive”; for `O=c1[nH]c(CSc2ncc(-c3ccc(F)cc3)n2Cc2ccco2)nc2ccccc12` it is “inactive”.

On to `CCOc1ccc(C(CC(=O)O)NC(=O)Cc2ccccc2)cc1OC` (configuration not stated), for which the B-score is -0.84.

Consider `COc1cccc(N2CC(NS(=O)(=O)c3cccs3)CC2=O)c1` (configuration not stated), for which the B-score entry is “inactive”. In the case of `CC[C@@]12C(=O)N(c3ccccc3)C(=O)N1[C@H](c1ccc(Br)cc1)[C@@H]1C(=O)N(C(C)(C)C)C(=O)[C@@H]12`, the B-score result was “inactive”.

In the case of `Cc1cccc(N=C2SC(C)CN2C(=O)CN2C(=O)NC3(CCCC3)C2=O)c1` (configuration not stated), the B-score is -1.04. Under `CCCNC(=O)c1ccc(N2CCC3(CC2)CC(c2cccc(Br)c2)=NO3)c(NC(=O)c2ccco2)c1` stands -0.15; under `CCOC(=O)C1CCN(C(=O)Nc2ccc(C)c(Cl)c2)CC1`, “inactive”; under `O=C(N/N=C/c1cc(Cl)cc([N+](=O)[O-])c1O)C(O)(c1ccccc1)c1ccccc1`, -0.18. Under `CCC(C)n1c(-c2cc(OC)c(OC)c(OC)c2)nc2nc3ccccc3nc21` (configuration not stated) stands -6.81 (active); under `Cc1ccc(C)c(OCCC(=O)Nc2cccc(S(=O)(=O)N3CCCC3)c2)c1`, “inactive”.
